Active and inactive are the calls of the source. Unless noted, how the calls were made is not given here.
Key:
[1] = HepG2 liver cancer cell viability effects, profiling panel, resazurin fluorescence, 24 h, PK04 Diversity Set (AID 1172); settings: higher = more signal; further: test concentration not given here
[2] = basal S. cerevisiae growth modulation, no modifier, primary screen, OD600, strain BY4716, 24 h, basal condition (AID 1173); settings: OD600, 24 h, higher = more signal, called active from +8 up or from −8 down
[3] = MM1S myeloma cell viability, profiling panel, resazurin fluorescence, basal, 24 h, PK04 Diversity Set (AID 1174); settings: higher = more signal, called active from +8 up or from −8 down;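 further: MM1S multiple myeloma cell line; test concentration not given here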
[4] = target: Dihydroorotate dehydrogenase (quinone), mitochondrial (Plasmodium falciparum (isolate 3D7)) (UniProt Q08210); experiment: PfDHODH enzyme inhibitors, primary screen, biochemical, C-terminal His tag, absorbance 600 nm (AID 1175); settings: DCIP absorbance 600 nm, higher = more signal, called active from +8 up or from −8 down;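 further: recombinant parasite enzyme with a five histidine tag at its C terminus; test concentration not given here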
Chain of Dihydroorotate dehydrogenase (quinone), mitochondrial (Plasmodium falciparum (isolate 3D7)) (Q08210 whole entry, looked up): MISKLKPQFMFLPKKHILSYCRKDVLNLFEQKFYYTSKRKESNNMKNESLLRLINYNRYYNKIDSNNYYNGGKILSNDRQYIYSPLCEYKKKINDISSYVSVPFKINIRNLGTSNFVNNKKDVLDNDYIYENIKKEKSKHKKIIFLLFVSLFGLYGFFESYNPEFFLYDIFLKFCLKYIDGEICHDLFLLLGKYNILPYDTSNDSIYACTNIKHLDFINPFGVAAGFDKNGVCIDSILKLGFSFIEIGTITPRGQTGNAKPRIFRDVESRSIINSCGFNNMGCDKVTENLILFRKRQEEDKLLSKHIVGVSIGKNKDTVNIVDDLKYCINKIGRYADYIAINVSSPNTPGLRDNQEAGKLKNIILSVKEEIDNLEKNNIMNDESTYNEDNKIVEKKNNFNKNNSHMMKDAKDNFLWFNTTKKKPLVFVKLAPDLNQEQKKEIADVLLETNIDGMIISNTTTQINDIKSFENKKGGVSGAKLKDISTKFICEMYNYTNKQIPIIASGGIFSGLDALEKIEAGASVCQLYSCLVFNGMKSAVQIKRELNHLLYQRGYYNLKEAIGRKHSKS

[5] = P. aeruginosa biofilm formation inhibitors, primary screen, strain PAO1, LB-PBS medium, absorbance 600 nm (AID 1176); further: test concentration not given here; settings: P. aeruginosa PAO1 growth/biofilm, A600, 12 h; higher = more signal
[6] = S. cerevisiae RM11-1a growth modifiers, primary screen, strain RM11-1a, OD600, basal, 24 h (AID 1177); settings: OD600, 24 h, higher = more signal, called active from +8 up or from −8 down;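 further: cultures grown under basal conditions with no added stressor; test concentration not given here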
[7] = E. coli acrAB mutant growth effects, primary screen, E. coli filamentation inducers, strain DRC39, OD650, 24 h (AID 1178); settings: higher = more signal, called active from +8 up or from −8 down;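 further: growth measured as culture turbidity by optical density at 650 nm; test concentration not given here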
[8] = E. coli acrAB mutant growth effects, primary screen, E. coli filamentation inducers, strain DRC39, OD650, 48 h (AID 1179);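 further: screen aims at cell division blockers that make cells filament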; settings: E. coli DRC39 delta-acrAB growth, higher = more signal, called active from +8 up or from −8 down
[9] = RPMI8226 myeloma cell viability, profiling panel, resazurin fluorescence, basal, 24 h, PK04 Diversity Set (AID 1180); settings: higher = more signal;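 further: RPMI8826 multiple myeloma cell line at 5000 cells per well; test concentration not given here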
[10] = target: E3 ubiquitin-protein ligase XIAP (Homo sapiens) (UniProt P98170); experiment: XIAP binders, primary screen, biophysical, small-molecule microarray, fluorescence 635 nm (AID 1181); settings: small-molecule microarray binding, higher = more signal;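 further: score merges 667 nm emission and signal to noise over triplicate slides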
Chain of E3 ubiquitin-protein ligase XIAP (Homo sapiens) (P98170 whole entry, looked up): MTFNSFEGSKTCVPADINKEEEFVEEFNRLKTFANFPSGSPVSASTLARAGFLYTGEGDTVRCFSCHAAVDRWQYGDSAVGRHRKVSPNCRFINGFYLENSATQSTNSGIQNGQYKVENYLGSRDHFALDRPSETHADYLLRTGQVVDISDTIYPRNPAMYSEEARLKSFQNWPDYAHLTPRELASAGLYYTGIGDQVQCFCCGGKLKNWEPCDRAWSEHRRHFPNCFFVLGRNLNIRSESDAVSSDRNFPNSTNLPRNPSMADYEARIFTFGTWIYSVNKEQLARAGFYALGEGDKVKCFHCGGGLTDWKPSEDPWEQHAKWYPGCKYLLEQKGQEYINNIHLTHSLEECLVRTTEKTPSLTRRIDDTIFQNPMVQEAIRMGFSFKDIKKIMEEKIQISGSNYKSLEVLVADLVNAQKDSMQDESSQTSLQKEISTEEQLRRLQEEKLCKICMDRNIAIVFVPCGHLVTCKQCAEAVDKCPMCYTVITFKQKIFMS

| SMILES | z-score [1] | z-score [2] | z-score [3] | composite z-score [4] | z-score [5] | z-score [6] | z-score [7] | z-score [8] | z-score [9] | composite z-score [10] |
| --- | --- | --- | --- | --- | --- | --- | --- | --- | --- | --- |
| COc1ccc(O[C@H]2C=C[C@@H](c3ccccc3)O[C@@H]2COC(=O)CCC(C)=NO[C@H](C)c2cn([C@@H]3COC[C@H]3O)nn2)cc1 | 0.896 | -0.419 (inactive) | -0.191 (inactive) | -4.78 (inactive) | -0.467 (inactive) | -0.572 (inactive) | -1.09 (inactive) | -0.033 (inactive) | 0.18 | -0.138 |
| COCC1=C2[C@@H](CCc3ccccc3)OB(O)C[C@@H]2n2c(=O)n(-c3ccccc3)c(=O)n2C1 | 0.0883 | -1.24 (inactive) | -0.177 (inactive) | 0.653 (inactive) | 0.248 (inactive) | -0.352 (inactive) | 0.969 (inactive) | 0.545 (inactive) | 0.0549 | 0.698 |
| COCCOC(=O)N1C(=O)[C@@]2(c3cc(C#CC4(O)CCCCCC4)ccc31)[C@H](C(=O)N1CCN(c3ncccn3)CC1)[C@H]1C(=O)O[C@H](c3ccccc3)[C@H](c3ccccc3)N1[C@@H]2c1ccc(OCCO)cc1 | -0.324 | 1.44 (inactive) | 0.712 (inactive) | -0.0915 (inactive) | 2.53 (inactive) | 2.98 (inactive) | -0.446 (inactive) | 0.293 (inactive) | 0.928 | -0.0749 |
| Cc1cc2c(nc1C)CCCN2CC(C)ON=C1[C@H]2CCn3c(=O)n(-c4ccccc4)c(=O)n3[C@H]2[C@H](O)[C@@H]2O[C@H]12 (stereo not given in full) | -0.942 | -0.286 (inactive) | -0.222 (inactive) | -0.153 (inactive) | 0.381 (inactive) | -0.488 (inactive) | -1.05 (inactive) | -1.98 (inactive) | -0.745 | 0.0483 |
| CC(CCN1CCc2nc(-c3ccccc3)c(-c3ccccc3)cc2C1)=NOC[C@@H](C)[C@H](OCc1ccccc1)C(C)C | -1.12 | -2.01 (inactive) | 0.504 (inactive) | 0.928 (inactive) | -0.315 (inactive) | 0.0117 (inactive) | -1.23 (inactive) | -0.936 (inactive) | 0.64 | -0.04 |
| CCc1cc2c(nc1CC)CCN(CCC(C)=NOC(C)CN1CCCc3nc(C)c(C)cc31)C2 (stereo not given) | -0.644 | -0.822 (inactive) | -0.845 (inactive) | 0.244 (inactive) | 0.429 (inactive) | -0.173 (inactive) | 0.278 (inactive) | -1.71 (inactive) | -0.615 | 1.13 |
| CC(CCN1CCCCc2nc(C)c(C)cc21)=NOC(C)CN1CCCc2nc(C)c(C)cc21 (stereo not given) | -0.0636 | -0.0975 (inactive) | -0.542 (inactive) | 0.333 (inactive) | 1.03 (inactive) | 0.325 (inactive) | 0.529 (inactive) | -0.936 (inactive) | -0.0794 | 1.56 |
| CCCNC(=O)OC[C@H]1O[C@H](CCON=C2[C@H]3CCn4c(=O)n(-c5ccccc5)c(=O)n4[C@H]3[C@H](O)[C@@H]3O[C@H]23)C=C[C@@H]1Oc1ccc(OC)cc1 | -0.633 | -0.521 (inactive) | -1.52 (inactive) | 0.017 (inactive) | 0.0767 (inactive) | 0.12 (inactive) | 0.621 (inactive) | 1.13 (inactive) | -2.05 | -0.2 |
| CCOC(=O)CCN1C(=O)[C@H]2[C@H]3[C@H](O)[C@H](O)CC(=NNC(=O)OCc4ccc(OC)cc4)[C@@H]3CC[C@H]2C1=O | -0.54 | 0.458 (inactive) | -1.24 (inactive) | 0.489 (inactive) | -0.0242 (inactive) | -0.217 (inactive) | 0.149 (inactive) | 0.237 (inactive) | -1.14 | -0.171 |
| COc1ccc(O[C@H]2C=C[C@@H](c3ccccc3)O[C@@H]2COC(=O)CCC(C)=NOC[C@@H](C)[C@H](OCc2ccccc2)C(C)C)cc1 | 0.85 | 0.445 (inactive) | 0.24 (inactive) | -0.926 (inactive) | -0.598 (inactive) | 0.659 (inactive) | 0.394 (inactive) | -0.9 (inactive) | 0.0668 | 0.552 |
| CCOC(=O)NN=C1C[C@@H](O)[C@@H](O)[C@@H]2[C@@H]3C(=O)N(C4CCCCC4)C(=O)[C@@H]3CC[C@H]12 | -0.912 | 0.486 (inactive) | -0.74 (inactive) | 0.406 (inactive) | -0.0941 (inactive) | 0.0422 (inactive) | -0.43 (inactive) | -0.358 (inactive) | -0.927 | -0.0246 |
| CC(C)[C@H](NC(=O)OC(C)(C)C)[C@@H](O)CC(=O)OC(C)(C)C | -0.811 | -0.448 (inactive) | 0.351 (inactive) | 0.0945 (inactive) | -0.506 (inactive) | 0.259 (inactive) | -1.69 (inactive) | -0.998 (inactive) | 0.496 | -0.102 |
| CCN1C(=O)[C@H]2[C@H]3[C@H](O)[C@H](O)CC(=NOCc4ccccc4)[C@H]3CC[C@H]2C1=O | -0.322 | -0.0753 (inactive) | -0.344 (inactive) | -0.422 (inactive) | 0.164 (inactive) | -0.889 (inactive) | 0.114 (inactive) | 0.293 (inactive) | -0.855 | 0.0785 |
| O=C1C[C@@H](O)[C@@H](O)[C@@H]2[C@@H]3C(=O)N(c4cccc(Oc5ccccc5)c4)C(=O)[C@@H]3CC[C@@H]12 | -0.165 | -0.208 (inactive) | 0.207 (inactive) | -0.453 (inactive) | -0.708 (inactive) | -0.25 (inactive) | -0.65 (inactive) | -0.644 (inactive) | -0.0298 | -0.102 |
| C[N+](C)(C)CCCCCCNC(=O)[C@@H]1C[C@@H]2C(=O)N3CCC[C@H]3C(=O)N2[C@@H]1c1cccc(OCCO)c1 | 2.14 | -0.887 (inactive) | 0.984 (inactive) | -1.83 (inactive) | 0.808 (inactive) | -0.183 (inactive) | 0.0995 (inactive) | -0.514 (inactive) | -0.245 | -0.0655 |
| Cc1ccc(S[C@]2(C(=O)O)CC(=O)N(Cc3ccccc3)[C@@H]2c2ccc(CO)cc2I)cc1 | -0.201 | -3.44 (inactive) | -2.14 (inactive) | -0.975 (inactive) | 0.649 (inactive) | -1.44 (inactive) | -0.256 (inactive) | -0.246 (inactive) | -1.26 | -0.287 |
| CC(CCN1CCCCc2nc(C)c(C)cc21)=NOC(C)CN1CCCCc2nc(C)c(C)cc21 (stereo not given) | 0.149 | -0.211 (inactive) | -0.29 (inactive) | 0.159 (inactive) | 0.216 (inactive) | 0.596 (inactive) | 0.5 (inactive) | -0.024 (inactive) | 0.643 | 0.24 |
| CCN1C(=O)[C@H]2[C@H]3[C@H](O)[C@H](O)CC(=NOC(C)CN4CCCCc5nc(C)c(C)cc54)[C@@H]3CC[C@H]2C1=O (stereo not given in full) | -1.3 | -0.0913 (inactive) | -0.669 (inactive) | 0.301 (inactive) | -0.418 (inactive) | 0.002 (inactive) | 0.538 (inactive) | 1.2 (inactive) | -0.889 | -0.211 |
| COC(=O)[C@H](C)NC(=O)CCC1CC(OC(=O)NCc2cccc3ccccc23)CC2(CCCC(COC(=O)NCCc3ccc(Cl)cc3)O2)O1 (stereo not given in full) | 0.788 | -0.0765 (inactive) | 0.319 (inactive) | -0.473 (inactive) | -0.61 (inactive) | -0.425 (inactive) | -0.0798 (inactive) | 0.687 (inactive) | 0.413 | -0.0718 |
| COc1ccc([Si](C)(C)[C@@H]2[C@@H](CCO)O[C@]3(C(=O)N(Cc4ccc(NC(C)=O)cc4)c4ccccc43)[C@H]2C)cc1 | -2.52 | 1.6 (inactive) | -5.15 (inactive) | -1.34 (inactive) | -0.094 (inactive) | 3.91 (inactive) | -0.486 (inactive) | -0.937 (inactive) | -5.29 | 0.0291 |
| COCCOC(=O)N1C(=O)[C@@]2(c3cc(C#Cc4ccc(OC)cc4)ccc31)[C@H](C(=O)N1CCN(c3ncccn3)CC1)[C@H]1C(=O)O[C@H](c3ccccc3)[C@H](c3ccccc3)N1[C@@H]2c1ccc(OCCO)cc1 | 0.254 | 1.89 (inactive) | 0.468 (inactive) | -1.62 (inactive) | 3.21 (inactive) | 3.06 (inactive) | 0.178 (inactive) | -0.0435 (inactive) | -0.0737 | -0.337 |
| COC(=O)CC=C[C@H](C)[C@H](CO)NS(=O)(=O)c1ccc(C)cc1 | -0.502 | -0.342 (inactive) | -0.701 (inactive) | 0.0702 (inactive) | 1.09 (inactive) | -0.513 (inactive) | -0.586 (inactive) | -0.6 (inactive) | 0.139 | -0.123 |
| O=C1[C@H]2[C@H]3[C@H](O)[C@H](O)CC(=NOCc4ccccc4)[C@@H]3CC[C@H]2C(=O)N1C1CCCCC1 | -0.116 | -3.16 (inactive) | -0.321 (inactive) | 0.35 (inactive) | 1.29 (inactive) | 0.594 (inactive) | -0.315 (inactive) | -0.881 (inactive) | -0.456 | -0.144 |

— PubChem BioAssay
